Screening results: PubChem, National Center for Advancing Translational Sciences (NCATS)
CtBP-E1A inh: blocks the CtBP interaction with E1A; AlphaScreen GST-E1A/His-CtBP binding, 1536-well; stronger effect = lower value; activity change, % (no concentration beside the values); 0.49% of 340,000 active; in the data active means activity change below about -65%; inconclusive means mostly about -30% to -63%; further: on the % scale 0 is the no-effect control and ±100 the full control effect
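Steps: dispense buffer (Tris pH 8.0, NaCl 300 mM, TCEP 1 mM, BSA, Tween 20); add 5X protein mix (GST-E1A, His-CtBP, 125 nM each); pin 23 nL compound; 2 h at 37 °C, dark; add 5X beads (50 ug/mL); 1 h; read.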
BAZ2B block: BAZ2B (human) inhibition. Q9UIF8. AlphaScreen BAZ2B-H3K14Ac peptide displacement. Potency, µM (doses to about 114 µM), inactives show top-dose activity change, negative = inhibition, actives largely listed as inhibitors. 4.4% of 360,000 active. AID 504333; further: potency means the concentration at half of the fitted maximal effect; on the % scale 0 is the no-effect control and ±100 the full control effect; nearly all actives have a fitted effect of over 60% in size
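In this displacement format the biotinylated H3(5-23) peptide acetylated at Lys14 serves as ligand at 50 nM, with BAZ2B at 50 nM in PBS pH 7.4 containing 0.01% Tween-20. Donor and acceptor beads are 10 ug/mL final.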
G9a block: inhibitors of human histone lysine methyltransferase G9a; Q96KQ7; G9a H3K9 monomethylation, AlphaScreen, 2 h; Potency, µM (series often up to 102 µM), inactives show top-dose activity, negative = inhibition, most hits filed as inhibitors; 8.8% of 350,000 active; further: potency means the concentration at half of the fitted maximal effect; on the % scale 0 is the no-effect control and ±100 the full control effect; nearly all actives have a fitted effect of over 75% in size
Target sequence (Q96KQ7 913-1193 limits assumed): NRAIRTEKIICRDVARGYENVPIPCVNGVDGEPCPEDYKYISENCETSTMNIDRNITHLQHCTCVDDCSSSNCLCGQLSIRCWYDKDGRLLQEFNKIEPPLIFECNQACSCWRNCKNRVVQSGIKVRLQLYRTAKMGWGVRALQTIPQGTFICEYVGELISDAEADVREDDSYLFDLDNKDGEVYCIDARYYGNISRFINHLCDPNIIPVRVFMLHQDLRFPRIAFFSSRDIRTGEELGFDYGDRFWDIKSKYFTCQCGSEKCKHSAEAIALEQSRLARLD
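Readings reflect AlphaScreen signal from monomethyl-H3K9 antibody detection. HMT at 20 nM; substrate b-H3K9 500 nM; cofactor SAM 20 uM; 2 h RT reaction; compounds tested as titrations in qHTS with 15 min preincubation.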
JMJD2A Tudor inh: blocks the human JMJD2A Tudor domain; O75164; AlphaScreen JMJD2A-Tudor / H3K4me3 peptide binding; Potency, µM (highest dose often 114 µM), without a hit: at the highest dose activity change, negative = inhibition, actives largely listed as inhibitors; 4.4% of 390,000 active; AID 504339; further: potency means the concentration at half of the fitted maximal effect; on the % scale 0 is the no-effect control and ±100 the full control effect; nearly all actives have a fitted effect of over 50% in size
Six1-Eya2 inh: inhibitors of human Six1/Eya2 interaction. Q15475+O00167. AlphaScreen GST-Six1/His-Eya2 binding, biochemical; stronger effect = lower value. activity change, % (no concentration beside the values). AID 651725. 0.56% of 360,000 active; in the data active means activity change below about -65%; inconclusive means mostly about -30% to -63%; further: on the % scale 0 is the no-effect control and ±100 the full control effect
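AlphaScreen luminescence read after one hour at 37 °C in darkness. Pin-transferred compounds met GST-Six1 and His-Eya2 protein (5X stock 250 nM/500 nM) plus glutathione donor and Ni-chelate acceptor beads (5X, 50 ug/mL).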
HP1b chromo inh: HP1-beta chromodomain-methylated histone interaction inhibition; 0.56% of 390,000 active; Potency, µM (titrated, usually from 114 µM), inactives show top-dose activity change, negative = inhibition, most hits filed as inhibitors; AlphaScreen HP1-beta / biotin-H3K9me3 peptide binding; further: potency means the concentration at half of the fitted maximal effect; nearly all actives have a fitted effect of over 70% in size
Target sequence (P83916 whole entry, looked up): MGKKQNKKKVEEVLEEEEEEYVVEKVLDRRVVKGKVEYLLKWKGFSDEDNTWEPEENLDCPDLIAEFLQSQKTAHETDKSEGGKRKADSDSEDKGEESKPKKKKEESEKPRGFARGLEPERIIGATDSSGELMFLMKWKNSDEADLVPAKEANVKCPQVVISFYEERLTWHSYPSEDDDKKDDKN
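Compound inhibition of the preformed complex between 50 nM HP1-beta and 50 nM biotinylated H3K9me3 peptide was read by AlphaScreen. Buffer was PBS pH 7.4 with 0.01% Tween-20. Incubations ran 30 min at room temperature, with 10 ug/mL donor/acceptor beads.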
* = called active by the depositor; ? = inconclusive; / = not tested or not shown; [ ] = remark or other dose. Sampled rows, rich in hits. Any-hit rate of the full collection: about 10%. Unless noted, the call rests on the fitted dose curve; in most records, active means well fitted inhibition curve with a large enough effect; inconclusive means small, poorly fitted or top-dose-only effect; inactive means no such curve, though single readings can be large or run the other way.

SMILES	CtBP-E1A inh	BAZ2B block	G9a block	JMJD2A Tudor inh	Six1-Eya2 inh	HP1b chromo inh
COc1ccc2oc(C(=O)CCC(=O)O)c(N)c2c1	3	-9%	50µM*	-5%	24	70%
Nc1c(C(=O)c2ccc(Br)s2)oc2ccccc12	8	-3%	45µM*	11%	20	32%
O=C(Cc1ccccc1)NN1C(=O)/C(=C/c2ccc(C(=O)O)cc2)SC1=S	-21	-16%	/	-17%[11.4 µM]	-13	31%
COc1cccc(C2C(C(=O)c3sc(C)nc3C)=C(O)C(=O)N2CCN2CCOCC2)c1 (stereo not drawn)	-14	-5%	50µM*	?	-5	23%
COc1ccc(N2CCN(C(CNS(=O)(=O)c3cccs3)c3cccnc3)CC2)cc1 (stereo not drawn)	-8	?	89µM*	?	-11	-15%
CCc1ccc(-n2c(N3CCN(c4cccc(C)c4C)CC3)nc3ccccc3c2=O)cc1	/	/	7%[59 µM]	-7%	/	26%
CC1=C(C#N)C(=O)OC(C)(C)C1	-6	9%	13µM*	5%	-2	38%
O=C(Nc1ccccc1)C1=C(c2ccccc2)S(=O)(=O)CCS1(=O)=O	-1	-14%	28µM*	-2%	?	55%
Cc1ccc(N2CC(NC(=O)C3CCCC3)CC2=O)cc1C (stereo not drawn)	/	-1%	5%[59 µM]	-13%	/	9%
O=C1C=C(c2ccccc2)C[C@H](c2cccs2)[C@H]1n1nnc([N+](=O)[O-])n1	-11	?	?	?	-25	?
COc1ccc(N2CCN(C3(c4ccccc4)C(=O)c4ccccc4C3=O)CC2)cc1	/	7.1µM*	8.9µM*	8.9µM*	/	13µM*
O=C(O)c1cccc(NC(=O)c2cn(-c3ccccc3)nc2-c2ccncc2)c1	/	?	32µM*	-31%	-7	?
C/C(=N\NC(=S)NCC(C)(C)C)c1cc(F)cc(F)c1O	-22	7.1µM*	-1%	-25%	-25	9%
CC1(C)Cc2c(c(-c3ccco3)nc3sc4c(NCCN5CCOCC5)ncnc4c23)CO1	-2	-2%	18µM*	-26%	0	-4%
O=C(CCN1C(=O)/C(=C/c2cccs2)SC1=S)Nc1ccccn1	-8	?	3.2µM*	-31%	-13	9%
CN(C)c1oc(-c2ccccc2Cl)nc1C#N	18	?	?	-21%	-28	-44%
CC1=CC(C)(C)Nc2ccc(OC(=O)c3ccco3)cc21	4	50µM*	?	?	-18	-13%
COc1ccccc1CCNC(=O)Cc1c(C)c2c(cc(C)c3c(C)coc32)oc1=O	/	0%	-28%[59 µM]	-26%	/	15%
O=C(Nc1nc2ccccc2n1CCN1CCOCC1)c1ccc(Cl)cc1	-18	-4%	/	-14%	-14	9%
CCOc1ccc(C2NC(=O)c3c(COC)cc(C)nc3N2Cc2ccccc2)cc1OC (stereo not drawn)	/	-13%	13%[59 µM]	-15%	/	41%
O=S(=O)(Nc1ccc(Br)cc1)c1cccc2nonc12	0	-34%	79µM*	-29%	-4	7%
O=C(CC1C(=O)NCCN1Cc1ccccc1C(F)(F)F)NCCN1CCOCC1 (stereo not drawn)	4	-36%	45µM*	-10%	-5	25%
CCN1CCN(c2ccc(NC(=O)c3ccc4c(c3)OCCO4)cc2C)CC1	3	?	7.9µM*	-16%	-6	1%
O=C(CCn1c(=O)c2cccn2c2cccnc21)Nc1ccccc1Br	/	-3%	-3%[59 µM]	-16%	/	10%
CCOc1cc(C2CC(=O)NC3=C2C(=O)C(C(=O)OC)C(C)C3)cc(Br)c1O (stereo not drawn)	-3	-7%	45µM*	-15%	-11	18%
SMILES	CtBP-E1A inh	BAZ2B block	G9a block	JMJD2A Tudor inh	Six1-Eya2 inh	HP1b chromo inh
CNC(=O)c1cc(Cl)c(OC)c(OC)c1	3	-1%	7.9µM*	-35%	-6	?
Cc1ccc(-n2nc(C)c3c(C(F)(F)F)cc(-c4cccnc4)nc32)cc1Cl	/	3%	7%[59 µM]	8%	/	45%
CC(=O)Nc1n[nH]c(S(=O)(=O)Cc2ccc(Cl)cc2Cl)n1	-1	?	45µM*	50µM*	6	-4%
CCCCCC(=O)NC(=S)NC1C2CC3CC(C2)CC1C3 (stereo not drawn)	7	-4%	45µM*	0%	11	56%
COc1ccc(N2CCN(CCCNC(=O)Nc3ccccc3Cl)CC2)cc1	/	35µM*	?	?	/	?
CC(C)C(=O)Nc1ccc(NC(=O)c2ccco2)cn1	-3	?	35µM*	-7%	-1	53%
COc1ccc(C2C(=O)N(C3CCCCCC3)CC(=O)N2CCC2=CCCCC2)cc1 (stereo not drawn)	/	-2%	-29%[59 µM]	-13%	/	25%
COc1cc(OC)c(NC(=O)N2CCc3c([nH]c4ccccc34)C2c2ccccc2F)cc1Cl (stereo not drawn)	/	-38%	?	?	/	13%
Cc1ccc(C(=O)/C=C/c2c[nH]c3ccccc23)cc1	4	?	3%[12.7 µM]	-16%	1	30%
COc1cccc(OC)c1OCCCCCCN1CCN(C)CC1	/	3%	-5%[2.33 µM]	-14%	5	41%
CCc1ccc2nc(SCC(=O)N3CC(=O)Nc4ccccc43)c(C#N)cc2c1	-6	-6%	-6%[59 µM]	50µM*	-1	?
CCOc1ccc(/C=N/NC(=O)C(O)c2ccccc2)c(O)c1 (stereo not drawn)	-85*	11%	/	-23%	?	44%
CCCCOc1ccc(CN2CCSCC2)cc1	-8	5%	/	28µM*	0	?
CCCCN1C(=O)CN(C2CCCCCC2)C(=O)C1c1ccc(OCCC)c(OC)c1 (stereo not drawn)	/	0%	0%[59 µM]	-11%	/	5%
CCOc1cc(N2CCOCC2)c(OCC)cc1NC(=O)COC(=O)c1cc2ccccc2cc1O	0	-2%	-14%[59 µM]	-18%	3	20%
COc1ccc(C)cc1N=Nc1ccc(O)c2ncccc12	/	18µM*	10µM*	8.9µM*	-95*	7.9µM*
Cc1cc(=O)[nH]c(NN=Cc2c(Cl)cccc2Cl)n1	-2	/	/	-30%	-3	29%
NC(=O)c1ccc(NC(=O)COc2coc(CN3CCc4ccccc4C3)cc2=O)cc1	2	?	50µM*	-16%	-21	24%
COc1cccc(C(=O)Nc2c3c(nn2-c2ccc(Cl)cc2)CS(=O)(=O)C3)c1	/	0%	-18%[59 µM]	-21%	/	19%
CCOC(=O)C1=C(CC)OC(N)=C(C#N)C1c1cccs1 (stereo not drawn)	-7	-24%	50µM*	-16%	-6	21%
Cc1cccc(C)c1Nc1c(-c2ccsc2)nc2ncccn12	13	-36%	?	-13%	-6	23%
CCOc1ccc(CC(=O)NC2CC(=O)N(c3ccc4c(c3)OCCO4)C2)cc1 (stereo not drawn)	/	0%	22%[59 µM]	-9%	/	18%
